# According to PubChem BioAssay (NCI):
# This is part of a sample that, as a whole, favours compounds with a hit. Of some 83,000 tested, about 20% had one in any assay.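 A percent growth of 40 corresponds to 60% growth inhibition; 0 means no net growth; -100 means all cells died. Active threshold: below 10.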 Unmarked numbers belong to inactive results. Active and inactive are the calls of the source.
# Test system: HL-60(TB) leukemia
# Assay: NCI-60 one-dose screen, 48 h (100 = growth as untreated, 0 = no growth, -100 = all killed)
# Details: 10 µM unless noted
row,SMILES,growth
1,c1ccc(-c2ccc(-c3nc4ccccc4[nH]3)cc2)cc1,66.7%
2,CCOC(=O)c1c(NC(=O)c2ccccc2)sc2c3c(ccc12)OCN(C)C3,-62.5% (active)
3,CC(=O)OC1Oc2cc(C)c(C)cc2-c2oc(=O)c(-c3cc4ccccc4oc3=O)cc21 (stereo not given),93.4%
4,Cn1c(NCCc2ccc(O)c(O)c2)nc2c1c(=O)n(Cc1ccc(Cl)c(Cl)c1)c(=O)n2C,14.8%
5,COc1cc(/C=N/NC(=O)c2ccc(C(F)(F)F)nc2Nc2cc(Cl)ccc2C)cc(OC)c1OC,107%
6,COC(=O)c1cc2cc(-c3ccc(OC)cc3)cnc2[nH]1,-2.68% (active)
7,O=C(Nc1cccc(-n2cc(-c3ccncc3)c(-c3cc(O)cc(Cl)c3)n2)c1)c1cc(C(F)(F)F)cc(C(F)(F)F)c1,21.4%
8,C/C=C/c1cc2c(c(=O)o1)C(=O)[C@@H](O)[C@H](C)O2,-22% (active)
9,COc1cc(NCCCCCNC(C)(C)C)c2ncccc2c1,128%
10,Cc1c(C)c2c(c(C)c1NC(=O)CCCCCCC(=O)O)CCC(C)(CCCC(C)CCCC(C)CCCC(C)C)O2 (stereo not given),75.1%
11,Cc1ccc(/C=C/C(=O)Nc2ncc(Cc3ccc(F)cc3)s2)o1,2.75% (active)
12,O=c1nc2n(nc1/C=C/c1ccco1)CC(c1ccc(Cl)cc1)=NN2,70.1%
13,COc1cc(OC)c2sc(-c3ccc(-n4cncc4-c4cc(OC)c(OC)c(OC)c4)cc3)nc2c1,30.3%
14,CC(C)(C)c1ccc(S(=O)(=O)N[C@H]2CC[C@H]3[C@@H]4CCc5cc(O)ccc5[C@H]4CC[C@]23C)cc1,23%
15,CCOC(CNCc1cc(C)c2[nH]c3ccccc3c2c1C)OCC,86%
16,N#Cc1c(NC(=O)c2ccc([N+](=O)[O-])o2)[n+]([O-])c2cc(F)c(F)cc2[n+]1[O-],90.2%
17,O=C(C[C@@]1(O)C(=O)Nc2c(Cl)ccc(Cl)c21)c1ccc(C2CC2)cc1,-17.8% (active)
18,Cc1ccccc1NS(=O)(=O)c1cccc(C(=O)Nc2ccc(Br)cc2)c1,27.6% [25 µM]
19,CC/C(C)=C(\C)C(=O)O,100%
20,COC(=O)[C@H]1Cc2c([nH]c3ccccc23)[C@@H](c2cccs2)N1,99.7%

row,SMILES,growth
1,O=C(Nc1nc(-c2ccc(Cl)cc2)cs1)c1cc(O)c(O)c(O)c1,10.4%
2,CCCc1cc2c(cc1CN(Cc1cc3c(cc1CCC)OCO3)C(=N)OCC)OCO2,105%
3,COc1cc2c(cc1OC)-c1ccc3cc4c(cc3c1N(CCCn1ccnc1)C2)OCO4,3.45% (active)
4,O=C1c2ccccc2C(=O)c2c(O)c(Cl)cc(O)c21,122%
5,CCN1C(=O)N(CC)C2Nn3c(s/c(=C\c4ccccc4F)c3=O)=NC21 (stereo not given),7.77% (active)
6,COc1cccc(-c2nc3occn3c2-c2ccnc(NCCNS(=O)(=O)c3cccc4ccccc34)n2)c1,121%
7,O=C(Nc1cc(F)cc2cccnc12)c1cnc(N2CCNCC2)cn1,77.1%
8,CC(=O)c1ccc(Nc2nc(NCCO)nc(Nc3ccc(Cl)cc3)n2)cc1,103%
9,COc1cc(NS(=O)(=O)c2ccc(-c3cnc(C4CC4)o3)cc2)ccc1F,1.92% (active)
10,O=C1OC(Oc2ccc(Br)cc2)(c2ccccc2)c2ccccc21 (stereo not given),120%
11,CCOC(=O)c1cnc2ccc(OC)cc2c1Nc1cccc(S(=O)(=O)NC)c1,109%
12,CCCCNc1ccc(-c2ccc(NCCCC)cc2)cc1,45.4%
13,CN1C(=O)N(C)C2C1NN=c1s/c(=C\c3ccccc3F)c(=O)n12 (stereo not given),-46.5% (active)
14,CCOC(=O)CSc1c(-c2ccccc2)c2cc(Cl)ccc2[nH]c1=O,84.7%
15,COc1cc(-c2nc(C(=O)NCC(=O)O)nn2-c2ccc(Cl)cc2)cc(OC)c1OC,101%
16,CSc1nc2sc3cccc(Cl)c3n2c(=N)c1C#N,91.8%
17,Cc1ccc(Nc2cc(N)nc(N)n2)cc1,99.6%
18,COC(=O)c1cc2c3c(cc(O)c2[nH]1)N(C(=O)C1Cc2cc(OC)c(OC)c(OC)c2N1)CC3CCl (stereo not given),-5.77% (active)
19,O=c1ccccc(-c2ccc(-c3ccco3)cc2)c1O,-30.3% (active)
20,COC(=O)c1nc(-c2ccc(C)cc2)oc1S(=O)(=O)c1ccc(Cl)cc1,51.8%
